An excerpt weighted towards active compounds, which were near 7.5% of everything screened.
FLuc counter – inhibits or activates purified firefly luciferase, miR-21 counter-screen. P08659. purified FLuc, Km substrates, luminescence inhibition. Potency, µM (titrated, usually from 57.5 µM), for inactives: at the highest dose activity change, negative = inhibition, usual class: inhibitors. 360,000 tested, 6.9% active. AID 588342;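 further: plate controls were vehicle for no effect and reference inhibitor for full effect; nearly all actives have a fitted effect of over 55% in size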
Target sequence (P08659 whole entry, looked up): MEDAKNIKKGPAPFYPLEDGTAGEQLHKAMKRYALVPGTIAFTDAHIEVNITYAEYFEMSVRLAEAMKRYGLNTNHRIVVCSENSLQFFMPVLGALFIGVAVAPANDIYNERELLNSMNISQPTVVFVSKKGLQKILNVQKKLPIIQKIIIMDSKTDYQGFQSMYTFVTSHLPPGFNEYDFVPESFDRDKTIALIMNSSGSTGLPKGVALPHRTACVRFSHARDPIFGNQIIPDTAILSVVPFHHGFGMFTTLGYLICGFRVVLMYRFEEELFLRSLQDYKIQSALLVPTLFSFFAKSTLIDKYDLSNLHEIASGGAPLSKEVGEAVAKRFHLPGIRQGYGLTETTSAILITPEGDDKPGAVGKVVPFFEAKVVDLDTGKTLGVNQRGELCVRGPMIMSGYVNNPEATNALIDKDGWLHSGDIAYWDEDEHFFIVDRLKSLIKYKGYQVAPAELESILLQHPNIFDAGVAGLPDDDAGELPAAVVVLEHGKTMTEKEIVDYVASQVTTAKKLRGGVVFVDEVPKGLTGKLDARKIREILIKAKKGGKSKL
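Biochemical qHTS of compounds, final roughly 60 µM downward over six points, against 10 nM purified firefly luciferase using Km concentrations of substrates (10 uM D-luciferin, 10 uM ATP) in Tris acetate pH 7.5 buffer; luminescence output.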
Rab9 prom act – activates the Rab9 promoter | Huh7 Rab9 promoter-luciferase reporter, luminescence, 24 h | Potency, µM (titrated, usually from 9.22 µM), inactives show at the top dose activation, negative = inhibition, usual class: activators | 320,000 tested, 2.8% active | AID 485297; further: % of control where 0% means no effect; nearly all actives have a fitted effect of over 60% in size
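Huh7 cells stably carrying a Rab9 promoter-luciferase reporter, 1500 cells per well in OP-MEM I with 10% FBS, treated with compound 24 hours at 37C. Luciferase activity read by luminescence after 10 minutes with Amplite reagent.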
NPC1 prom act – NPC1 promoter activation; Potency, µM (top dose mostly 9.22 µM), without a hit: at the highest dose activation, actives largely listed as activators; Huh7 NPC1 promoter luciferase reporter, 24 h; 320,000 tested, 2.4% active; AID 485313; further: % of control where 0% means no effect; nearly all actives have a fitted effect of over 60% in size
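Compounds in DMSO were transferred onto Huh7 NPC1-luciferase reporter cells pre-incubated 2 h; after 24 h at 37 °C, Amplite reagent was dispensed and luminescence recorded 10 min later.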
ELG1 genotox – inducers of genotoxicity in HEK293T ELG1-luciferase cells; HEK293T ELG1-luciferase reporter, luminescence, 16 h; Potency, µM (titrated, usually from 46 µM), for the others: at the highest dose activity change, positive = activation, actives largely listed as activators; 330,000 tested, 1.3% active; AID 504466; further: % of control where 0% means no effect; nearly all actives have a fitted effect of over 60% in size
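Cells (2,000/well) expressing the ELG1-luciferase fusion are dosed by pin tool and kept 16 hr at 37 °C, 5% CO2. Signal comes from ONE-Glo luciferase reagent after 30 min at room temperature.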
SMN2 splice enh – increases expression of the SMN2 splice variant | AID 1458 | Potency, µM (doses to about 46.1 µM), for inactives: top-dose activity change, positive = activation, usual class: activators | 210,000 tested, 2.8% active | HEK293 SMN2-luciferase splicing reporter, luminescence, 30-36 h; further: % of control where 0% means no effect; nearly all actives have a fitted effect of over 55% in size
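HEK293 cells carry an SMN2 minigene-luciferase reporter in which exon 7 inclusion puts luciferase in frame. Cells were seeded at 2000 cells/well, attached for 10-12 hours, then exposed to compounds for 30-36 hours at 37C before ONE-Glo luminescence.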
KinaseGlo FLuc – Kinase-Glo luciferase inhibition (counter-screen); AID 1379; Kinase-Glo luciferase, ATP luminescence, 8 min; 200,000 tested, 0.28% active; Potency, µM (top dose mostly 38.3 µM), without a hit: at the highest dose activity change, negative = inhibition, hits mostly inhibitors; Q27757; further: on the % scale 0 is the no-effect control and ±100 the full control effect; nearly all actives have a fitted effect of over 60% in size
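Compound is pinned into ATP-containing buffer (10 uM ATP, imidazole pH 7.2, 7 mM MgCl2). Kinase-Glo luciferase reagent is then added. Light output is recorded following an 8-min room-temperature incubation.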
* hit, by the source's call; ? = inconclusive; · = no result shown; [ ] = remark or other dose. The call rests on the fitted dose curve; in most records, active means well fitted curve in the direction sought with a large enough effect; inconclusive means small, poorly fitted or top-dose-only effect, or another doubt; inactive means no such curve, though single readings can be large; an effect the other way counts as inactive or inconclusive. Potency means the concentration at half of the fitted maximal effect.

SMILES	FLuc counter	Rab9 prom act	NPC1 prom act	ELG1 genotox	SMN2 splice enh	KinaseGlo FLuc
O=[N+]([O-])c1ccccc1-c1ccc(C(=S)N2CCCCC2)o1	8.5µM*	3.2µM*	2µM*	?	·	·
O=C(NCCc1cccnc1)c1cc(COc2ccc(F)cc2F)on1	-20%	-2%	3%	-2%	·	·
COc1ccc(OCc2cc(C(=O)N(C)C3CCOCC3)no2)c2ccccc12	15µM*	?	?	12%	·	·
CSc1ncc(Cl)c(C(=O)Nc2cccc(Cl)c2)n1	1%	13%	1%	-3%	·	·
CC(C)c1cc(C(=O)Nc2cc(Cl)ccc2O)no1	7.6µM*	1.6µM*	2.8µM*	?	13µM*	-3%
O=C(Nc1nc2ccc(S(=O)(=O)N3CCCC3)cc2s1)c1cccs1	?	20%	-6%	1%	11%	-2%
OCCc1ccc(O)c(-n2nc3ccccc3n2)c1	15µM*	26%	23%	?	·	·
CCc1c(C)c2cc(Cl)c(O)c(CN3CCCC3)c2oc1=O	0%	-3%	0%	2%	·	·
COc1cc(/C=N/NC(=O)C(N)=O)ccc1OC(=O)c1cccs1	-1%	-3%	-2%	1%	6%	-2%
COc1ccc(/C=C2\SC(=S)N(CCC(=O)N3CCCCC3CCO)C2=O)cc1 (stereo unspecified)	?	-6%	-1%	-9%	·	·
Cc1ccnc(N=Cc2nc(-c3ccccc3Br)oc2O)c1	5.4µM*	?	22%	12%	58%	-7%
COc1ccc(OCc2cc(C(=O)NC(C)Cn3cncn3)no2)c(Cl)c1 (stereo unspecified)	12µM*	?	?	?	·	·
C/C(=N\NC(=O)CSc1nc2ccccc2o1)c1ccc(O)cc1	17µM*	3%	1%	9%	10%	1%
O=S(=O)(N/N=C\c1ccc(-c2ccccc2Cl)o1)c1ccccc1	-7%	-3%	2%	-2%	-53%	6%
COc1cc(/C=N/NC(=O)c2ccc(N(C)S(=O)(=O)c3ccccc3)cc2)cc(OC)c1OC	-2%	-12%	0%	-7%	-9%	0%
O=C(Nc1nccs1)c1ccc2nccnc2c1	?	?	?	8%	-3%	-4%
CCCS(=O)(=O)c1nc(S(=O)(=O)c2ccc(C)cc2)c(NC)s1	5%	·	·	·	-1%	·
Cc1nnc(NC(=O)c2ccc3c(c2)C(=O)N(CC2CCCO2)C3=O)s1 (stereo unspecified)	5.4µM*	2%	-2%	7%	-3%	1%
Cc1ccc(OCC(=O)Nc2ccc(Cl)c(-c3nc4ncccc4o3)c2)cc1C	-1%	·	·	·	·	·
CN(C(=O)c1cc2ccccc2cc1O)C1CCCCC1	-12%	5%	-7%	9%	·	·
Nc1cc(N)nc(SCCOc2ccccc2F)n1	?	?	28%	?	13µM*	-1%
COc1ccc(CC(=O)NNC(=O)c2cc(C)oc2C)cc1OC	0%	-8%	2%	-1%	·	·
O=C(Nc1nccs1)c1cc(Cl)nc2ccccc12	-4%	1%	-4%	-4%	·	·
c1ccc(Sc2ncnc3ccccc23)cc1	19µM*	-1%	0%	-13%	·	·
CCn1c(SCC(=O)c2c(N)n(C3CC3)c(=O)[nH]c2=O)nc2cc(S(N)(=O)=O)ccc21	4%	-5%	0%	-1%	·	·
SMILES	FLuc counter	Rab9 prom act	NPC1 prom act	ELG1 genotox	SMN2 splice enh	KinaseGlo FLuc
Clc1ccc(CCNc2ncnc3c2nnn3Cc2ccccc2)cc1	4%	-5%	1%	9%	·	·
COC(=O)c1ccc(NC(=O)CC2C(=O)N(c3cccc(C)c3)C(=O)N2Cc2ccco2)cc1 (stereo unspecified)	-2%	·	·	·	·	·
COc1ccc(S(=O)(=O)N(CCc2ccccc2)CC(=O)Nc2ccc(C)c(C)c2)cc1OC	-3%	·	·	·	-32%	·
Cc1ccc(NC(=O)CCCNC(=O)c2ccc(Cl)cc2)nc1	?	25%	16%	?	·	·
Cc1c(NC(=O)c2cc(-n3cnnc3)ccc2Cl)cccc1-c1nc2ccccc2s1	0.6µM*	3.5µM*	?	10%	5.6µM*	-22%
Cc1ccc(N/C=C(/C#N)c2ccsc2)cc1C	2.4µM*	·	·	·	13µM*	10%
COc1cc(C(=O)Nc2ccc(OCC(=O)N3CCOCC3)cc2C)cc(OC)c1OC	7%	-1%	0%	4%	·	·
N=c1oc2cc(O)ccc2cc1C(=O)Nc1ccc(Br)cc1	2.7µM*	1.4µM*	1.8µM*	17%	·	·
O=C(NCCc1ccccc1)c1cc2ncc(Br)cn2n1	?	?	24%	16µM*	?	-2%
Fc1ccc(Cn2ccc(-c3cnc(-c4ccccc4)s3)n2)cc1	11µM*	3.2µM*	?	?	-27%	-2%
Cc1ccc(NC(=O)Nc2ccc3c(c2)nnn3C)cc1C	-7%	?	?	13%	·	·
O=C(c1ccco1)N1C(=O)c2cccc3cccc1c23	-1%	-1%	-4%	0%	10µM*	1%
COc1cc(C(=O)Nc2ccc3nc4n(c(=O)c3c2)CCCCC4)cc(OC)c1OC	13µM*	2%	-2%	-5%	30%	·
Cc1[nH]c2ccccc2c1/C=C(\C#N)C(=O)NCC1CCCO1 (stereo unspecified)	?	-1%	-3%	2%	·	-3%
COC(=O)c1ccc(CNC(=O)Cn2cnc3c(SC)nc(N)nc32)cc1	·	·	·	-2%	·	·
O=C(NC(=S)Nc1cccc([N+](=O)[O-])c1)c1ccccc1	?	4µM*	?	14%	·	·
NC(=O)c1ccc(NC(=O)CCN=C2NS(=O)(=O)c3ccccc32)cc1	-1%	1%	0%	-1%	·	·
CN(C)c1ccc(/C=C/c2ccncc2)cc1	?	?	?	16µM*	?	-3%
Clc1ccccc1OCc1nc(-c2ccccn2)no1	1.9µM*	0.32µM*	0.45µM*	4.6µM*	4.5µM*	-12%
CC(C)(C)C1CCc2[nH]c3ccccc3c(=O)c2C1 (stereo unspecified)	6µM*	10%	20%	?	-6%	?
CC(=O)Nc1cc(-c2ccc(Cl)cc2)[nH]n1	?	?	3.5µM*	?	22µM*	-7%
CC(=O)Nc1ccc2c(c1)/C(=C/c1ccc([N+](C)(C)C)cc1)c1ccccc1-2	·	·	·	·	-6%[9.22 µM]	0%[7.66 µM]
O=CN1CCN(C(=O)c2ccc(-c3nc4ccccc4s3)s2)CC1	11µM*	1.1µM*	1.8µM*	?	·	-8%
CCCn1cnc2c(sc3nc4c(cc32)CSC(C)(C)C4)c1=O	?	1.6µM*	2.8µM*	4.6µM*	13µM*	1%
Cc1cc(C)n(CCNC(=O)C2CCC(=O)N(Cc3ccc(Cl)cc3)C2)n1 (stereo unspecified)	0%	0%	1%	1%	·	·

High-throughput results from PubChem.
